The results in this text go back to PubChem BioAssay AID720706 (Broad Institute, 2013).

Out of some 350,000 compounds screened, about 5,500 (1.6%) were called active.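 Rule for the calls: active = significant combined selectivity score with lowered wild-type GFP, culture density cut under 30%, mutant RFP and density less affected; inactive = any of these conditions unmet.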 Only a selection was taken, and actives are over-represented in it overall.

The nature of the assay: reduced GFP signal of wild-type E. coli, primary screen, bacterial rRNA inhibitor project, GFP/RFP fluorescence, OD600, single point (AID 720706). Particulars: E. coli WT GFP vs humanized-ribosome RFP mutants, 24 h; GFP signal change (wild-type ribosome): stronger effect = lower value, DMSO median 0, no signal -100; OD600 change: measured here: OD600 growth, DMSO median 0, no signal -100; RFP signal change: measured here: RFP humanized mutant strains, DMSO median 0, no signal -100, concentration not given here.
As for `C[C@@H]1CCCCO[C@@H](CN(C)C(=O)Nc2ccc(F)cc2)[C@H](C)CN([C@@H](C)CO)C(=O)c2cc(NS(C)(=O)=O)ccc2O1`, the GFP signal change (wild-type ribosome) was -0.965% (inactive), the OD600 change was -0.127% and the RFP signal change was 0.106%.
The like results for `CCC(=O)N1C[C@@H](C)[C@H](OC)CN(C)C(=O)c2ccc(NC(=O)c3cc(C)on3)cc2OC[C@H]1C` were, in that order, 0.768% (inactive), 1.75% and -1.23%.
Regarding `COc1ccc(S(=O)(=O)Nc2ccc3c(c2)CC(=O)N([C@H](C)CO)C[C@H](C)[C@H](CN(C)Cc2ccc(C(F)(F)F)cc2)O3)cc1`, the GFP signal change (wild-type ribosome) was -1.22% (inactive), the OD600 change is -12.1% and the RFP signal change is 0.965%.
With `Cc1ccc(S(=O)(=O)NCCCn2ccnc2)cc1C(=O)NC(C)C`, the GFP signal change (wild-type ribosome) was 10.7% (inactive), the OD600 change was found to be 7.94% and the RFP signal change was found to be -1.51%.
With `COc1ccc(-c2cc(=O)oc3cc(OC(C)C(=O)Nc4ccc(CN5CCOCC5)cc4)ccc23)cc1` (stereo not drawn), the GFP signal change (wild-type ribosome) was -20% (active), the OD600 change was -14.2% and the RFP signal change came to 3.54%.
Turning to `O=S1(=O)c2ccc(Br)cc2-n2nncc2CN1Cc1cccc(Cl)c1`, the GFP signal change (wild-type ribosome) was -5.88% (inactive), the OD600 change amounted to -16.9% and the RFP signal change was determined as -5.12%.
Consider `COc1ccc2c3c(n(C)c2c1)[C@H](CO)N(Cc1ccccc1)CC31CCN(C)CC1`, for which the GFP signal change (wild-type ribosome) is 0.784% (inactive), the OD600 change turned out to be 7.81% and the RFP signal change was 2.48%.
As to `C/C=C/c1ccc([C@@H]2[C@H](CO)N(CC3CCCC3)C23CN(C(=O)CC2CC2)C3)cc1`, the GFP signal change (wild-type ribosome) is -14.4% (inactive), the OD600 change is -40% and the RFP signal change is 32.6%.
Turning to `O=C(Nc1cccc([N+](=O)[O-])c1)N1CCc2ccccc2C1`, the GFP signal change (wild-type ribosome) is -21.9% (active), the OD600 change came to -13.6% and the RFP signal change is -7.36%.
The like results for `Nc1nonc1-n1nnc(C(=O)N/N=C/c2ccc(Cl)cc2)c1-c1ccc2c(c1)OCO2` were, in that order, 0.08% (inactive), 0.681% and -3.98%.
Regarding `COc1ccc2c3c([nH]c2c1)[C@@H](CO)N(Cc1ccccc1OC)CC31CCN(C)CC1`, the GFP signal change (wild-type ribosome) is -0.945% (inactive), the OD600 change came to 0.435% and the RFP signal change is 0.881%.
For `CSc1nnc(NC(=O)c2nc(S(=O)(=O)Cc3ccc(C)cc3)ncc2Cl)s1`, in that order: 2.78% (inactive), -0.98% and 0.486%.
In the case of `CCC(=O)N1CC2(CN(Cc3cccnc3)C2)c2c(n(C)c3cc(OC)ccc23)[C@@H]1CO`, the GFP signal change (wild-type ribosome) was 1.02% (inactive), the OD600 change was -2.19% and the RFP signal change came out at -2.12%.
The like results for `C[C@@H]1CN([C@H](C)CO)C(=O)c2c(c3ccccc3n2C)-c2ccccc2CO[C@@H]1CN(C)Cc1ccccc1C(F)(F)F` were, in that order, 3.48% (inactive), -2.02% and -4.51%.
For `CCc1cc2cc(OC)ccc2nc1SCC(=O)Nc1cc(OC)c(OC)cc1C(=O)O`, in that order: -19.8% (active), -8.13% and -0.961%.
Turning to `O=S(=O)(c1ccccc1)N1CCc2ccccc21`, the GFP signal change (wild-type ribosome) was 3.46% (inactive), the OD600 change stood at 1.07% and the RFP signal change is 1.3%.
Turning to `CN(C)CCOc1ccc(Cl)cc1C(C)(C)C`, the GFP signal change (wild-type ribosome) is -1.5% (inactive), the OD600 change was 4.96% and the RFP signal change was 1.97%.
Regarding `CN(C)C(=O)C[C@H]1C[C@@H]2c3cc(NC(=O)CC4CC4)ccc3O[C@@H]2[C@@H](CO)O1`, the GFP signal change (wild-type ribosome) is 1.34% (inactive), the OD600 change came to 0.566% and the RFP signal change is 1.23%.
For `CO[C@@H]1CN(C)C(=O)c2cc(NS(=O)(=O)c3ccccc3)ccc2OC[C@@H](C)N(C(=O)NC(C)C)C[C@@H]1C`, in that order: 1.8% (inactive), -5.96% and -2.55%.
As to `COc1ccc(NCCc2ccccn2)cc1`, the GFP signal change (wild-type ribosome) was 12.7% (inactive), the OD600 change turned out to be 10.1% and the RFP signal change was found to be 9.18%.
As for `C=CCN(c1ccccc1C(=O)NCC(=O)OCC)S(=O)(=O)c1ccc(C)cc1`, the GFP signal change (wild-type ribosome) was 5.68% (inactive), the OD600 change amounted to -1.3% and the RFP signal change stood at 1.08%.
In the case of `NC(=O)c1ccc(NC(=O)COC(=O)c2c3c(nc4ccccc24)/C(=C\c2ccc4c(c2)OCO4)CCC3)cc1`, the GFP signal change (wild-type ribosome) was 55.8% (inactive), the OD600 change stood at -19.8% and the RFP signal change stood at 1.2%.
Take `NNC(=O)c1cnn(-c2ccccc2)c1C(F)(F)F`: the GFP signal change (wild-type ribosome) was 5.13% (inactive), the OD600 change was 9.29% and the RFP signal change was -0.665%.
For `Cc1cc(C(=O)OCC(=O)N2c3ccccc3NC(=O)C2(C)C)c(C)n1-c1ccccc1`, in that order: -9.02% (inactive), -33.1% and -9.39%.
With `COc1ccc(CCNc2cc(N3CCN(C(=O)c4ccccc4OC)CC3)ccc2[N+](=O)[O-])cc1OC`, the GFP signal change (wild-type ribosome) was 2.05% (inactive), the OD600 change came out at -0.295% and the RFP signal change was 6.64%.
For `C[C@H]1CN(C)C(=O)c2cc(N(C)C)ccc2O[C@H]1CN(C)C(=O)OC(C)(C)C`, in that order: -3.1% (inactive), -2.56% and 0.88%.
Regarding `Cc1cc(C)c(C#N)c(SCc2[nH]nc3c2C(c2ccccc2)C(C#N)=C(N)O3)n1` (stereo not drawn), the GFP signal change (wild-type ribosome) was -19.3% (active), the OD600 change was -14.2% and the RFP signal change was 7.29%.
In the case of `COc1ccc(CN(C)C[C@H]2Oc3ccc(NS(=O)(=O)c4ccc(Cl)cc4)cc3CC(=O)N([C@@H](C)CO)C[C@H]2C)cc1`, the GFP signal change (wild-type ribosome) was -45.9% (active), the OD600 change is -36.8% and the RFP signal change is -1.42%.
On to `CC1(C)CC(=O)C=C(c2ccc(Cl)c(C(F)(F)F)c2)C1`, for which the GFP signal change (wild-type ribosome) was 2% (inactive), the OD600 change was -0.255% and the RFP signal change is -10.1%.
The like results for `CN1[C@@H]2c3ccc(-c4ccc(F)cc4)c(=O)n3C[C@H]1[C@H](CO)[C@H]2C(=O)NC1CCC1` were, in that order, 0.894% (inactive), -1.58% and -1.53%.
On to `Cc1noc(C)c1NC(=O)Nc1ccc2c(c1)C(=O)N([C@H](C)CO)C[C@@H](C)[C@@H](CN(C)Cc1ccncc1)OCCCC[C@H](C)O2`, for which the GFP signal change (wild-type ribosome) was 0.824% (inactive), the OD600 change is 10.7% and the RFP signal change is -1.14%.
Turning to `O=C(C[C@H]1C=C[C@H](NC(=O)C2CCOCC2)[C@@H](CO)O1)NCC1CC1`, the GFP signal change (wild-type ribosome) was -0.532% (inactive), the OD600 change turned out to be 2.38% and the RFP signal change was 0.125%.
